The values below come from PMC6792352, “Limited Chemical Structural Diversity Found to Modulate Thyroid Hormone Receptor in the Tox21 Chemical Library” (Environmental Health Perspectives, 2019).

Where a name gives a salt, the structure may show the parent alone.

The assay concerns thyroid hormone receptor (endogenous TRα and TRβ). Further details: species or system GH3-TRE-Luc (rat pituitary); GH3-TRE-Luc luciferase reporter, antagonist mode against 1 nM T3, loss of signal, qHTS. As to conditions: read-out: Average AC50 (uM) GH3-TRE-Antag, antagonist mode, 1 nM T3, no GH3 cytotoxicity hit.

As a reminder, the AC50 is the midpoint of the concentration-response curve, whichever way the signal moves. On to `O=C1CCCCCCCCCCCC(=O)OCCO1` [1,4-Dioxacycloheptadecane-5,17-dione], for which the AC50 is 47.7 µM.
The figure for `CC[C@H](C)C(=O)O[C@H]1CCC=C2C=C[C@H](C)[C@H](CC[C@@H]3C[C@@H](O)CC(=O)O3)[C@H]21` [Mevastatin] is 30.9 µM; for `CC(=O)OC(c1ccccc1)C(Cl)(Cl)Cl` (stereo not drawn) [2,2,2-Trichloro-1-phenylethyl acetate] it is 55.4 µM.
Consider `CC(=O)C1(C)CC2=C(CCCC2(C)C)CC1C` (stereo not drawn) [Isocyclemone E], for which the AC50 turned out to be 87.5 µM.
For `CC(=O)Oc1ccc(C2(c3ccc(OC(C)=O)cc3)C(=O)Nc3ccccc32)cc1` [Oxyphenisatin acetate], the AC50 is above 50 µM.
As for `CC[C@H](C)C(=O)O[C@H]1C[C@H](O)C=C2C=C[C@H](C)[C@H](CC[C@@H](O)C[C@@H](O)CC(=O)O)[C@H]21` [Pravastatin sodium], the concentration at half-maximal activity (AC50) is 18.4 µM.
Consider `Oc1c(Cl)ccc(Cl)c1Cl` [2,3,6-Trichlorophenol], for which the concentration at half-maximal activity (AC50) was above 90 µM.
The same measure for `O=C(N[C@@H]1N=C(c2ccccc2F)c2cccc3c2N(CC3)C1=O)c1cc2ccccc2[nH]1` [N-[(3R)-1-(2-Fluorophenyl)-4-oxo-3,4,6,7-tetrahydro[1,4]diazepino[6,7,1-hi]indol-3-yl]-1H-indole-2-carboxamide]: 5.69 µM; for `Cc1cccc(Nc2ccccc2C(=O)O)c1C` [Mefenamic acid]: 27.4 µM.
Turning to `CC(C)CCCCCCCCCCCCCCC(=O)O` [Isooctadecanoic acid], the AC50 was determined as 16.3 µM.
On to `CCCCNc1ccc(C(=O)OCCN(C)C)cc1` [Tetracaine hydrochloride], for which the half-maximal activity concentration (AC50) is 11.2 µM.
With `COC(=O)[C@H](c1ccccc1Cl)N1CCc2sccc2C1` [Clopidogrel hydrogen sulfate], the AC50 was 45.8 µM.
